Assay [1] can be described thus: small molecules captured by biotinylated probe aFSTL3 – biochemical, small-molecule microarray, fluorescence 635/667, stem cell growth factor project, primary screen (AID 1064).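 Further: measures binding of the biotinylated anti-FSTL3 antibody to printed compounds.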 The conditions noted are these: higher = more signal.
The nature of assay [2]: binders from COS7 lysate, DM2A8 probe, primary screen, torsin A project, cell lysate, small-molecule microarray, fluorescence 635/667 (AID 1065). Conditions: higher = more signal, COS7 lysate expressing mutant human TOR1A.
A short description of assay [3]: small molecules captured by biotinylated probe aFGF2 – biochemical, small-molecule microarray, fluorescence 635/667, stem cell growth factor project, primary screen (AID 1067).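 Further: measures binding of biotinylated aFGF2 protein to printed compounds on slides; z-score merges feature fluorescence and signal-to-noise across triplicate slides.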 Conditions: higher = more signal.
Assay [4] is described as follows: small molecules captured by biotinylated probe aFGF10 – biochemical, small-molecule microarray, fluorescence 635/667, stem cell growth factor project, primary screen (AID 1071).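 Further: score merges 667 nm spot intensity and signal to noise from triplicate slides.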 Conditions: higher = more signal.
The target in assay [5] is Neurogenic locus notch homolog protein 2 (Homo sapiens) (UniProt Q04721). Put plainly: small molecules binding Notch2 protein – biochemical, small-molecule microarray, 635 nm fluorescence, stem cell growth factors, primary screen (AID 1073). The conditions noted are these: higher = more signal.
The target in assay [6] is Pro-neuregulin-1, membrane-bound isoform (Homo sapiens) (UniProt Q02297). Put plainly: small molecules binding neuregulin-1 protein – biochemical, small-molecule microarray, fluorescence 635/667, psychiatric disease protein project, primary screen (AID 1075).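 Further: score combines 667 nm spot fluorescence with signal to noise.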 Conditions: NRG1 binding, 635 nm fluorescence, higher = more signal.
Assay [7] deals with Neuregulin-1 EGF-like domain. Put plainly: small molecules binding NRG1 EGF domain – biochemical, small-molecule microarray, 635 nm fluorescence, primary screen (AID 1081).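 Further: binding of the protein to compounds printed on small-molecule microarray slides.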 Conditions: higher = more signal.
The nature of assay [8]: FRG1 expression reporter modulators in myotubes – cell-based, C2C12 myotubes, firefly/Renilla luciferase, luminescence, FRG1 inhibition for FSHD, primary screen (AID 1084). The conditions noted are these: FRG1 promoter luciferase, higher = more signal, called active from +8 up or from −8 down.
Assay [9] is described as follows: small molecules captured by biotinylated probe aFST – biochemical, small-molecule microarray, fluorescence 635/667, stem cell growth factor project, primary screen (AID 1086).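 Further: score merges 667 nm fluorescence with signal-to-noise of each printed compound spot.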 The conditions noted are these: higher = more signal.
Assay [10] can be described thus: binders of probe aHhip on microarray, primary screen, stem cell growth factor project, biochemical, small-molecule microarray, fluorescence 635/667 (AID 1087).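 Further: score merges spot fluorescence at 667nm with spot signal to noise ratio.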 Conditions: higher = more signal.
Assay [11] deals with PRMT1 (protein arginine N-methyltransferase 1). Put plainly: small molecules binding arginine methyltransferase PRMT1 – biochemical, small-molecule microarray, 635 nm fluorescence, primary screen (AID 1088).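 Further: binding of Prmt1 protein to compounds spotted on small-molecule microarray slides.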 The conditions noted are these: higher = more signal.
The nature of assay [12]: growth effects on S. cerevisiae YJM789 – YJM789 clinical isolate, OD600, 24 h, basal, primary screen (AID 1089).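 Further: growth of clinical yeast isolate S. cerevisiae YJM 789 seeded 1000 cells per well; test concentration not given here.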 Conditions: higher = more signal, called active from +8 up or from −8 down.
Assay [13] can be described thus: S. pombe growth modifiers, basal conditions – strain 972, OD600, 24 h, no modulator, primary screen (AID 1090).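 Further: basal condition with compound alone and no growth modifier present; test concentration not given here.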 Conditions: S. pombe 972 growth, higher = more signal, called active from +8 up or from −8 down.
The nature of assay [14]: budding yeast growth modifiers under rapamycin – strain BY4716, OD600, 96 h, primary screen (AID 1091). Further: test concentration not given here. The conditions noted are these: S. cerevisiae BY4716 + rapamycin, higher = more signal, called active from +8 up or from −8 down.
Assay [15] deals with Torsin-1A-interacting protein 2 (Homo sapiens) (UniProt Q8NFQ8). As to the kind of experiment: small molecules binding lysate-expressed LULL1 – cell lysate, human LULL1 lysate, 635/667 nm fluorescence, primary screen (AID 1092).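 Further: probe is lysate of COS7 cells overexpressing human LULL1; score merges per-feature 667 nm fluorescence with signal-to-noise.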 The conditions noted are these: small-molecule microarray, hLULL1 lysate binding, 635 nm fluorescence; higher = more signal.
Assay [16] in a line: optical density change of DRC41 E. coli – strain DRC41, OD650, 24 h, E. coli filamentation project, primary screen (AID 1093).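 Further: MC1000 strain lacking acrAB efflux and sulA so SOS filamentation is blocked; test concentration not given here.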 The conditions noted are these: E. coli DRC41 growth, higher = more signal, called active from +8 up or from −8 down.
Assay [17] is described as follows: probe aLefty2 binding to arrayed compounds – biochemical, biotinylated probe, 635/667 nm fluorescence, primary screen (AID 1094).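 Further: score merges spot fluorescence near 667 nm with spot signal-to-noise ratio.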 The conditions noted are these: small-molecule microarray, higher = more signal.
The subject of assay [18] is Noggin (protein binding on small-molecule microarray). Put plainly: small molecules binding Noggin protein – biochemical, 635/667 nm fluorescence, primary screen (AID 1095).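 Further: score merges 667 nm feature fluorescence with signal to noise over triplicate slides.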 The conditions noted are these: 635 nm fluorescence, higher = more signal.
Assay [19] deals with Neurogenic locus notch homolog protein 3 (Homo sapiens) (UniProt Q9UM47). Put plainly: small molecules binding NOTCH3 protein – biochemical, 635/667 nm fluorescence, primary screen (AID 1096). Conditions: small-molecule microarray, 635 nm fluorescence, higher = more signal.
Assay [20] can be described thus: probe aEGFR binding to arrayed compounds – biochemical, biotinylated probe, 635/667 nm fluorescence, primary screen (AID 1097).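 Further: probe is a biotinylated anti-EGFR antibody binding compounds printed on slides; score combines fluorescence near 667 nm and signal to noise of each spot.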 The conditions noted are these: small-molecule microarray, higher = more signal.

Activity calls are given as the source filed them.

Pro-neuregulin-1, membrane-bound isoform (Homo sapiens), sequence (Q02297 whole entry, looked up, the tested form may be a part, canonical isoform): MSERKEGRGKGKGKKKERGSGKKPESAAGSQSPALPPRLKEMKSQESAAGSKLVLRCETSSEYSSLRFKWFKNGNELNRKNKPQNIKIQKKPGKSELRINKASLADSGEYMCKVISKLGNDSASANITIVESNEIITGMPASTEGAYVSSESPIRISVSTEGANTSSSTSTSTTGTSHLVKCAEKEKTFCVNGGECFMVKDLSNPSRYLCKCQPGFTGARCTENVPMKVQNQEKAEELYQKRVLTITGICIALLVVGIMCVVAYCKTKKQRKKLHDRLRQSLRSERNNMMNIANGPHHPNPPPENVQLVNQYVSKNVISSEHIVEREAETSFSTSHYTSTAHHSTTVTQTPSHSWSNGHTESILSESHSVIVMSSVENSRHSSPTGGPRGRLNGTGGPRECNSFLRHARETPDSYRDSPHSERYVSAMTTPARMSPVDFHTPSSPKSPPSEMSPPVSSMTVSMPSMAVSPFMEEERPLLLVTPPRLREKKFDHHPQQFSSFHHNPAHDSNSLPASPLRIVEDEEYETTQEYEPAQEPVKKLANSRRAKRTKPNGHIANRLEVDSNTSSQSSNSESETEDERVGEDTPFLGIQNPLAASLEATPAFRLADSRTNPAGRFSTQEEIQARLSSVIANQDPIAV
Neurogenic locus notch homolog protein 2 (Homo sapiens), sequence (Q04721 whole entry, looked up, canonical isoform): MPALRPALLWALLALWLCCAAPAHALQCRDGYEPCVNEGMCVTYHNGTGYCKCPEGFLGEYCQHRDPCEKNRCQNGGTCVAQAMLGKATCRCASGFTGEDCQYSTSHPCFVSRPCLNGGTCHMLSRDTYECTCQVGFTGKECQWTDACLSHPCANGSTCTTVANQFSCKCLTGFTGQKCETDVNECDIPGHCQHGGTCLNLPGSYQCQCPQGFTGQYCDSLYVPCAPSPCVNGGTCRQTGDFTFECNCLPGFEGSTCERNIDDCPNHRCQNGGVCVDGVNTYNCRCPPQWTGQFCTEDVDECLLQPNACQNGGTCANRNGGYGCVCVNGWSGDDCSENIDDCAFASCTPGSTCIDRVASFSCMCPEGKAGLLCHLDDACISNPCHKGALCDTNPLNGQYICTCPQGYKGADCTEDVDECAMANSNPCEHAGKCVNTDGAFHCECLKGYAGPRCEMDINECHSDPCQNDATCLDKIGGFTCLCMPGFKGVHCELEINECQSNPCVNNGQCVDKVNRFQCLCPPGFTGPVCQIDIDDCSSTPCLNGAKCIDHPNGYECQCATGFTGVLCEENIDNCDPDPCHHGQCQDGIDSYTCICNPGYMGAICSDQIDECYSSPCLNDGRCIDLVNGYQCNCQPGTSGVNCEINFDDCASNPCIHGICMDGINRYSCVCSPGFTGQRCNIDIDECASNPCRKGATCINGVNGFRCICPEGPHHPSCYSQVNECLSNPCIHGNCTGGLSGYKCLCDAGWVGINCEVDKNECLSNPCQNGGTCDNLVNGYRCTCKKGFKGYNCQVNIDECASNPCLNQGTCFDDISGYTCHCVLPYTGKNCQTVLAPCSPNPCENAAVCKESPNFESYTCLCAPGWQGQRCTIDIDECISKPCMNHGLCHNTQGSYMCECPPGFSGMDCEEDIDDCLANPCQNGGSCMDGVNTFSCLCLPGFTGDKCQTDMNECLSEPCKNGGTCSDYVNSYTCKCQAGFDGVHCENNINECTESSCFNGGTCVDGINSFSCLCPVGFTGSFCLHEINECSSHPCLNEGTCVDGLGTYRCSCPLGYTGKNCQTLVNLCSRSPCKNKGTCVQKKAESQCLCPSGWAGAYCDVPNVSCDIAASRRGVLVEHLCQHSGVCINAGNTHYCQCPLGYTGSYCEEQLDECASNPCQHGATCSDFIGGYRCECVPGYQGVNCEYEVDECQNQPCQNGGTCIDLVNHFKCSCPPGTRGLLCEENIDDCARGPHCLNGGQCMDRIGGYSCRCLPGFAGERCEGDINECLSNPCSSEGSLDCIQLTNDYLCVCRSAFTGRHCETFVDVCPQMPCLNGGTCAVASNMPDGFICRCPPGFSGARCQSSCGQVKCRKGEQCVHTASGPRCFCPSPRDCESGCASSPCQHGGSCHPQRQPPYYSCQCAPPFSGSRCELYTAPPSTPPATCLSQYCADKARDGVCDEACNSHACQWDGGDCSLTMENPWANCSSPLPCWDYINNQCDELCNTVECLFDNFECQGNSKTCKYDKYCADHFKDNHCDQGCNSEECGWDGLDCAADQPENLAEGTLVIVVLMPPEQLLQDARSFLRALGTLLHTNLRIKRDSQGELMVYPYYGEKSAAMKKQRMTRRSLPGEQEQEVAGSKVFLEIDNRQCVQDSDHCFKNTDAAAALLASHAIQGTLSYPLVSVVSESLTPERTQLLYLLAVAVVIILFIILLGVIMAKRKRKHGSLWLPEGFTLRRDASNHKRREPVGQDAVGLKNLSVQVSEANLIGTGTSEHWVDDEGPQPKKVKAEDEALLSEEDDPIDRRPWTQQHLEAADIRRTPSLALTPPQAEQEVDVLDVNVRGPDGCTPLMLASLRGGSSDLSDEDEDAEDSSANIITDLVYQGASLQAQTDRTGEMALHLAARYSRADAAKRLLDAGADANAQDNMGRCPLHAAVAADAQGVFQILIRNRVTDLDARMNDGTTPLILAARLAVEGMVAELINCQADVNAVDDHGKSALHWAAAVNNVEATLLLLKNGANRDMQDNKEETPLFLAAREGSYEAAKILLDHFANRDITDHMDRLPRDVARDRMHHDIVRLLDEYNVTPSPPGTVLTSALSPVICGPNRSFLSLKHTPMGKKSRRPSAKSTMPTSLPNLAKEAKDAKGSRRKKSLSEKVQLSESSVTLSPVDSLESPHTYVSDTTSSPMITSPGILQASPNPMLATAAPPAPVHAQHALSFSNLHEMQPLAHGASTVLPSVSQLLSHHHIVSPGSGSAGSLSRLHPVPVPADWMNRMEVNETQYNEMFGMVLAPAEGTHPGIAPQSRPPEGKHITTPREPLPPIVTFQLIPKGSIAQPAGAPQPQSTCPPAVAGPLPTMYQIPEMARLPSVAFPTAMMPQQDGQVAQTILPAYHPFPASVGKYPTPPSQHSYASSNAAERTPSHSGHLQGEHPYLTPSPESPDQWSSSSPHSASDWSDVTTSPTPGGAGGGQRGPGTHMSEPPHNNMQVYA
Torsin-1A-interacting protein 2 (Homo sapiens), sequence (Q8NFQ8 whole entry, looked up): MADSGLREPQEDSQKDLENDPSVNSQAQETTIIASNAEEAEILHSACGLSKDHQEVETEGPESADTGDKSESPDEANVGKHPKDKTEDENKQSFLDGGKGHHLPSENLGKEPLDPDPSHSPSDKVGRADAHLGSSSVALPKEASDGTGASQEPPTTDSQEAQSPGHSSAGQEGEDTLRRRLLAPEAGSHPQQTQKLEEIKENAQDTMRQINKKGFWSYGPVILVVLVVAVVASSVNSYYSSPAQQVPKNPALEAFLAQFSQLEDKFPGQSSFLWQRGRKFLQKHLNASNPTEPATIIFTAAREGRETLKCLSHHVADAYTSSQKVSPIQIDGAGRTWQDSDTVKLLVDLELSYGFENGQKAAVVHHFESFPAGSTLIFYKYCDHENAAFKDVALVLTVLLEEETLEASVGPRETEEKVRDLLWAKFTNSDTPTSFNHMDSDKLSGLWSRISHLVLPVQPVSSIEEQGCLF

`CC1CC/C=C\[C@H]2OC34C=CCN(Cn5nnc6ccccc65)C(=O)[C@H]3N(CCCCCCO)C(=O)[C@@H]4C2C(=O)O1` (stereo not given in full): the composite z-score in assay [1] was 0.372; in [2], -1.11; in assay [3], -0.176; in [4], -0.539; in assay [5] it was -0.964; in assay [6], 2.14. The composite z-score in assay [7] is 1.59; in [9], -0.541; in assay [10], -0.169; in assay [11] it was -0.526; in assay [15], 2.9; in assay [17], -0.205. The composite z-score was -1.09 in [18], -0.368 in assay [19] and -0.33 in assay [20]. Also, the z-score in [8] is -0.863 (inactive); in assay [12] it was 0.28 (inactive); in assay [13], -0.0728 (inactive); in [14], 0.105 (inactive); in assay [16], 0.167 (inactive).

For the compound `CO[C@H]1O[C@H](CO)[C@@H](OC(=O)Nc2ccc3c(c2)OCO3)[C@H](OC(=O)Nc2ccccc2-c2ccccc2)[C@H]1OC(=O)Nc1ccccc1-c1ccccc1`, the composite z-score in [1] was 0.22; in [2] it was 0.873; in assay [3], 0.007; in assay [4] it was 1.26; in assay [5], 1.44; in [6] it was 0.96. The composite z-score was 1.18 in [7]; 0.189 in [9]; 0.0749 in [10]; 1.54 in assay [11]; 3.35 in [15]; 0.0164 in assay [17]. Moreover, the composite z-score in [18] was found to be 0.546; in [19], 0.624; in assay [20] it was 0.29. The z-score is 0.124 (inactive) in [8]; 2.5 (inactive) in assay [12]; 2.11 (inactive) in [13]; 2.28 (inactive) in assay [14]; 0.566 (inactive) in assay [16].

With `CCOC(=O)C[C@H]1[C@H](OC(=O)Cc2ccc3c(c2)OCO3)[C@@H](NC(=O)c2ccc3ccccc3n2)c2cc(OCCCO)ccc2N1C(=O)Cc1ccc(OC)cc1`, the composite z-score in [1] is -0.238; in [2], 0.38; in assay [3], -0.0785; in assay [4], 0.205; in assay [5], 0.761; in assay [6], 1.17. For the same compound, the composite z-score was 0.38 in [7]; 0.447 in assay [9]; -0.0994 in assay [10]; 0.742 in [11]; 1.34 in assay [15]; 0.0071 in assay [17]. For the same compound, the composite z-score is 1.25 in assay [18], 0.55 in assay [19] and -0.103 in assay [20]. The z-score was -0.876 (inactive) in assay [8]; -2.25 (inactive) in assay [12]; 0.154 (inactive) in [13]; -0.107 (inactive) in assay [14]; 0.647 (inactive) in assay [16].

In the case of `[N-]=[N+]=Nc1ccccc1[C@@H]1OC(c2ccc(OCCCO)cc2)=N[C@]1(Cc1ccccc1)C(=O)NCCN1CCOCC1`, the composite z-score in assay [1] was -0.0258; in [2], 2.32; in assay [3], -0.001; in [4] it was 0.916; in assay [5] it was 1.21; in [6] it was -0.238. Also, the composite z-score was found to be 1.33 in [7]; 1.26 in assay [9]; 0.24 in assay [10]; 0.547 in [11]; 3.51 in assay [15]; 0.0787 in assay [17]. The composite z-score in assay [18] was 0.762; in assay [19] it was 1.09; in [20] it was -0.0106. For the same compound, the z-score is -0.906 (inactive) in assay [8]; -0.312 (inactive) in [12]; -1.36 (inactive) in [13]; 0.152 (inactive) in [14]; 0.382 (inactive) in assay [16].

Consider `COc1ccc(C(O)C2C=CC3C(=O)N(c4ccccc4)C(=O)C3N2Nc2ccc([N+](=O)[O-])cc2)c2ccccc12` (stereo not given), for which the composite z-score in assay [1] was 0.138; in assay [2], 0.263; in assay [3], 0.0688; in [4], 0.852; in assay [5], 1.6; in assay [6], 1.75. For the same compound, the composite z-score was determined as 1.27 in assay [7]; 0.812 in assay [9]; 0.251 in [10]; 1.53 in assay [11]; 3.38 in assay [15]; 0.0798 in [17]. Moreover, the composite z-score in [18] was -0.268; in assay [19], 1.07; in assay [20], -0.0076. The z-score is 0.337 (inactive) in assay [8]; -0.861 (inactive) in [12]; 1.68 (inactive) in assay [13]; 2.3 (inactive) in assay [14]; -0.824 (inactive) in [16].

Consider `COc1cc(C(O)C2C=CC3C(=O)N(c4ccccc4)C(=O)C3N2Nc2ccccc2)cc(OC)c1OC` (stereo not given), for which the composite z-score in [1] was 0.251; in assay [2], 0.36; in [3], 0.218; in assay [4], 1.14; in assay [5] it was 1.68; in assay [6] it was 1.92. The composite z-score in assay [7] was determined as 1.17; in [9], 1.48; in assay [10] it was 0.189; in assay [11], 1.54; in [15], 3.71; in assay [17], 0.228. The composite z-score was -0.124 in assay [18], 1.03 in assay [19] and 0.0473 in assay [20]. The z-score in assay [8] is 1.07 (inactive); in assay [12], -0.722 (inactive); in assay [13], 0.82 (inactive); in assay [14], -0.205 (inactive); in assay [16], -0.651 (inactive).

For the compound `C=C(COC)C(=O)CC[C@@H](OC(C)=O)c1ccccc1OCCO`, the composite z-score in [1] was -0.215; in assay [2], -0.0765; in assay [3], -0.102; in [4], 1.39; in [5], -0.54; in [6], 0.695. Further, the composite z-score in assay [7] is 0.326; in [9], 0.406; in assay [10] it was -0.0994; in assay [11] it was 1.34; in [15] it was 1.76; in assay [17], -0.117. Also, the composite z-score in assay [18] is 1.11; in assay [19], 0.784; in assay [20], -0.0382. Moreover, the z-score is 0.151 (inactive) in assay [8]; -1.89 (inactive) in [12]; -3.27 (inactive) in [13]; -1.51 (inactive) in assay [14]; 0.732 (inactive) in [16].

In the case of `C[C@]1(C(=O)O)c2ccccc2C(=O)N(Cc2cc(F)cc(C(F)(F)F)c2)[C@H]1c1ccc(CO)cc1`, the composite z-score in [1] is -0.25; in assay [2], -0.205; in assay [3], -0.0887; in assay [4], 0.0859; in [5] it was 0.361; in [6], 0.233. In addition, the composite z-score in assay [7] was 0.936; in assay [9], 0.436; in assay [10], -0.268; in assay [11] it was 0.413; in assay [15], 1.64; in assay [17] it was -0.153. The figures for the composite z-score in assay [18], in assay [19] and in [20] were 1.04, 0.137 and -0.115, respectively. Besides, the z-score is -0.163 (inactive) in [8]; -0.994 (inactive) in [12]; -1.3 (inactive) in [13]; -1.9 (inactive) in [14]; 0.581 (inactive) in assay [16].

On to `Cc1ccccc1C(O)C1C=CC2C(=O)N(c3ccccc3)C(=O)C2N1Nc1ccccc1` (stereo not given), for which the composite z-score in assay [1] worked out at 0.457; in assay [2] it was 0.573; in assay [3], 0.133; in assay [4], 1.15; in assay [5], 1.61; in [6], 2.18. The composite z-score in assay [7] was 1.31; in assay [9], 1.06; in [10] it was 0.0741; in assay [11], 1.53; in [15], 3.42; in assay [17] it was 0.307. The composite z-score in assay [18] came out at 0.219; in [19], 1.03; in assay [20] it was 0.183. For the same compound, the z-score was -1.78 (inactive) in assay [8]; 0.555 (inactive) in assay [12]; 0.828 (inactive) in assay [13]; 0.0369 (inactive) in assay [14]; -0.555 (inactive) in assay [16].

The values above are taken from PubChem BioAssay.
